# Results taken from PubChem BioAssay (NCATS).
# Inconclusive results are not listed. Where a call stands in place of a potency, no number is given. Calls of active or inactive are those of the source. The call rests on the fitted dose curve; in most records, active means well fitted inhibition curve with a large enough effect; inconclusive means small, poorly fitted or top-dose-only effect; inactive means flat fitted curve, though single readings scatter.
# Test system: Zika virus NS2B-NS3 protease
# Assay: Primary screen GU AMC qHTS for Zika virus inhibitors (AID 1347154); further: nearly all actives have a fitted effect of over 70% in size
# Conditions: Zika NS2B-NS3 unlinked protease, AMC fluorogenic substrate; series mostly up to 54.1 µM
# How it was run: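 Unlinked Zika NS2B hydrophilic domain–NS3 protease complex at 25 nM in 10 mM Tris-HCl pH 8.0, 0.01% Tween 20, with an AMC peptide substrate. Fluorescence change (340/450 nm) over 15 min at room temperature, normalized to controls, fitted to 4-parameter Hill.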
SMILES,Potency,"activity change, negative = inhibition"
Cc1ncc(COP(=O)(O)O)c(C=O)c1O,inactive,–
CN(C)CCCO[C@@H]1[C@H]2OC(C)(C)O[C@H]2O[C@@H]1C(O)CO (stereo not given in full),inactive,–
CCCCOC(=O)c1ccc(O)cc1,inactive,–
c1ccc2c(CC3=NCCN3)cccc2c1,inactive,–
CC1CC(OC(=O)C(O)c2ccccc2)CC(C)(C)N1C (stereo not given),inactive,–
O=c1cc(CO)occ1O,inactive,–
CC(C)(C)NCC(O)COc1ccc(NC(=O)NC2CCCCC2)cc1 (stereo not given),inactive,–
C/C(=C(\CCOP(=O)(O)O)SC(=O)c1ccccc1)N(C=O)Cc1cnc(C)nc1N,–,0.0847% [at 4.99 µM] (inactive)
CN(N=O)C(=O)N[C@@H]1[C@@H](O)[C@H](O)[C@@H](CO)O[C@@H]1O,inactive,–
OC[C@H]1O[C@@H](O[C@@H]2[C@@H](CO)O[C@](O)(CO)[C@H]2O)[C@H](O)[C@@H](O)[C@H]1O,inactive,–
CC(COc1ccccc1)NC(C)C(O)c1ccc(O)cc1 (stereo not given),inactive,–
NC(=O)N/N=C/c1ccc([N+](=O)[O-])o1,inactive,–
CC[C@@]1(c2ccccc2)NC(=O)N(C)C1=O,inactive,–
N[C@@H](CSCCCO)C(=O)O,inactive,–
CCOC(=O)c1ccc(O)cc1,inactive,–
